Reference: PubChem BioAssay (NCI)
About 79,000 compounds went through this panel and 15% of them were active in at least one assay; those are over-represented in the sample as a whole. Active and inactive are the calls of the source. No stated cut-off is given here; in the data, active means growth inhibition above about 70%; inactive means the rest.

Key:
[1] = NCI Yeast Anticancer Drug Screen. Data for the wt2 strain (AID 169);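 further: 0% = growth of vehicle-treated yeast cultures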; conditions: S. cerevisiae wt2 strain growth inhibition, stronger effect = higher value
Method in brief: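 Steps: yeast strain treated with compound; growth recorded; inhibition calculated relative to cultures given vehicle alone.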

[2] = NCI Yeast Anticancer Drug Screen. Data for the mlh1 strain (AID 171);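 further: 0% = growth of vehicle-treated control cultures of the same strain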; conditions: S. cerevisiae mlh1 strain growth inhibition, stronger effect = higher value
Method in brief: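 Yeast screen: mutant strain plus compound, growth scored against vehicle control wells.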

[3] = NCI Yeast Anticancer Drug Screen. Data for the sgs1 strain (AID 173);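 further: 0% = growth of vehicle-only control cultures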; conditions: S. cerevisiae sgs1 mutant, stronger effect = higher value
Method in brief: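 Inhibition of yeast growth served as the measure. The mutant strain was treated with each compound, and growth was normalised to cultures receiving vehicle alone.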

[4] = NCI Yeast Anticancer Drug Screen. Data for the mlh1 rad18 strain (AID 175); conditions: S. cerevisiae mlh1 rad18 strain growth inhibition, stronger effect = higher value
Method in brief: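 Compound-treated yeast growth, normalised to vehicle controls. Strain bears defined DNA repair mutations.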

[5] = NCI Yeast Anticancer Drug Screen. Data for the rad18 strain (AID 177); conditions: S. cerevisiae rad18 mutant growth inhibition, stronger effect = higher value
Method in brief: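 Inhibition values reflect reduced yeast growth compared with vehicle-treated controls, using a strain engineered with a DNA damage repair defect.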

[6] = NCI Yeast Anticancer Drug Screen. Data for the rad52 strain (AID 147);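 further: 0% = growth of vehicle-treated control cultures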; conditions: S. cerevisiae rad52 mutant growth inhibition, stronger effect = higher value
Method in brief: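 Genetically altered yeast (DNA damage repair defect) treated with compound; inhibition calculated relative to vehicle.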

[7] = NCI Yeast Anticancer Drug Screen. Data for the wt1 strain (AID 149);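 further: 0% = growth of vehicle-treated wt1 cultures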; conditions: S. cerevisiae wt1 strain (SPY 50644) growth inhibition, stronger effect = higher value
Method in brief: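 Using yeast strain wt1, compound-induced growth inhibition was determined against vehicle-treated cultures.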

[8] = NCI Yeast Anticancer Drug Screen. Data for the rad50EPP+ strain (AID 151);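 further: 0% = growth of vehicle-treated control cultures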; conditions: S. cerevisiae rad50 mutant strain, stronger effect = higher value
Method in brief: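 Strain rad50EPP+; compound exposure; % growth inhibition vs vehicle.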

[9] = NCI Yeast Anticancer Drug Screen. Data for the mgt1 strain (AID 153); conditions: S. cerevisiae mgt1 mutant growth inhibition, stronger effect = higher value
Method in brief: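 Read-out: yeast growth inhibition vs vehicle control. Strain mgt1, drawn from a panel altered in DNA damage repair or cell cycle control.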

[10] = NCI Yeast Anticancer Drug Screen. Data for the rad50 strain (AID 155);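 further: 0% = growth of vehicle-only cultures of the same strain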; conditions: S. cerevisiae rad50 strain growth inhibition, stronger effect = higher value
Method in brief: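 Relative growth inhibition (compound vs vehicle) was measured in yeast with a defined repair-gene alteration.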

[11] = NCI Yeast Anticancer Drug Screen. Data for the mec2-1 strain (AID 157); conditions: S. cerevisiae mec2-1 strain, stronger effect = higher value
Method in brief: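 Cells of the genetically defined mec2-1 yeast strain are incubated with test compound. Inhibition of growth is calculated against vehicle-treated controls.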

[12] = NCI Yeast Anticancer Drug Screen. Data for the rad14 strain (AID 159);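 further: 0% = growth of vehicle-treated control cultures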; conditions: S. cerevisiae rad14 strain growth inhibition, stronger effect = higher value
Method in brief: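 Screen for anticancer potential: a yeast strain altered in DNA damage repair is grown with compound, and reduced growth is quantified against vehicle controls.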

[13] = NCI Yeast Anticancer Drug Screen. Data for the sgs1 mgt1 strain (AID 161);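 further: 0% = growth of cultures given vehicle only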; conditions: S. cerevisiae sgs1 mgt1 strain, stronger effect = higher value
Method in brief: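 Read-out: growth inhibition vs vehicle controls. Cells: mutant yeast strain deficient in DNA damage repair.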

[14] = NCI Yeast Anticancer Drug Screen. Data for the CLN2oe strain (AID 163);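 further: 0% = growth of vehicle-only control cultures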; conditions: S. cerevisiae CLN2oe strain, stronger effect = higher value
Method in brief: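 Strain altered in cell-cycle control, incubated with compound; growth compared to solvent-treated controls.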

[15] = NCI Yeast Anticancer Drug Screen. Data for the cln2 rad14 strain (AID 165);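 further: 0% = growth equal to vehicle treated cultures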; conditions: S. cerevisiae cln2 rad14 strain, stronger effect = higher value
Method in brief: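 The screen exposed genetically defined yeast (cln2 rad14) to test compounds and scored growth inhibition relative to vehicle-treated controls.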

[16] = NCI Yeast Anticancer Drug Screen. Data for the bub3 strain (AID 167); conditions: S. cerevisiae bub3 mutant strain, stronger effect = higher value
Method in brief: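 Screening used yeast with an engineered genetic alteration affecting cell cycle control. Compound-exposed cultures were compared with vehicle cultures, and reduced growth was taken as inhibition.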

[17] = at 5.0 µM (retest, dose inferred, filed as 0.5)
[18] = at 50.0 µM (retest, dose inferred, filed as 5.0)

Measured: growth inhibition

O=C1c2ccccc2-c2cc3ccccc3c(=O)n21
inactive: [1]; at 1.2 µM 4% | [1]; at 3.7 µM 9% | [1]; at 11.0 µM 31% | [2]; at 1.2 µM 4% | [2]; at 3.7 µM 19% | [2]; at 11.0 µM 66% | [2]; at 100.0 µM 63% | [3]; at 1.2 µM 22% | [3]; at 3.7 µM 14% | [3]; at 11.0 µM 47% | [4]; [17] -13% | [4]; [18] 63% | [5]; at 1.2 µM -22% | [5]; at 3.7 µM -17% | [5]; at 11.0 µM 28% | [5]; at 33.0 µM 63% | [5]; at 100.0 µM 59%
active: [1]; at 33.0 µM 73% | [1]; at 100.0 µM 73% | [2]; at 33.0 µM 74% | [3]; at 33.0 µM 76% | [3]; at 100.0 µM 77% | [4]; at 50.0 µM 81%

c1ccc2nc3c(nc2c1)sc1ccccc13
inactive: [6]; at 1.2 µM 13% | [7]; at 1.2 µM 1% | [7]; at 3.7 µM 4% | [7]; at 11.0 µM 17% | [7]; at 33.0 µM 27% | [7]; at 100.0 µM 23% | [8]; at 1.2 µM 41% | [9]; at 1.2 µM 2% | [9]; at 3.7 µM 2% | [9]; at 11.0 µM 10% | [9]; at 33.0 µM 20% | [9]; at 100.0 µM 18% | [10]; at 1.2 µM 13% | [10]; [17] 54% | [11]; at 1.2 µM 4% | [11]; at 3.7 µM 5% | [11]; [17] -32% | [11]; at 11.0 µM 41% | [11]; at 33.0 µM 42% | [11]; [18] 8% | [11]; at 50.0 µM 31.9% | [11]; at 100.0 µM 36% | [12]; at 1.2 µM 4% | [12]; at 3.7 µM 21% | [12]; at 11.0 µM 35% | [12]; at 33.0 µM 39% | [12]; at 100.0 µM 35% | [13]; [17] -52% | [13]; [18] -5% | [13]; at 50.0 µM 11.2% | [14]; at 1.2 µM -2% | [14]; at 3.7 µM 6% | [14]; at 11.0 µM 28% | [14]; at 33.0 µM 37% | [14]; at 100.0 µM 34% | [15]; [17] -29% | [15]; [18] 15% | [15]; at 50.0 µM 36% | [16]; at 1.2 µM 0% | [16]; at 3.7 µM 11% | [16]; [17] -40% | [16]; at 11.0 µM 41% | [16]; at 33.0 µM 47% | [16]; [18] 12% | [16]; at 50.0 µM 32.8% | [16]; at 100.0 µM 41% | [1]; at 1.2 µM -2% | [1]; at 3.7 µM 1% | [1]; at 11.0 µM 6% | [1]; at 33.0 µM 13% | [1]; at 100.0 µM 9% | [2]; at 1.2 µM 4% | [2]; at 3.7 µM 3% | [2]; at 11.0 µM 19% | [2]; at 33.0 µM 28% | [2]; at 100.0 µM 23% | [3]; at 1.2 µM -2% | [3]; at 3.7 µM 20% | [3]; at 11.0 µM 43% | [3]; at 33.0 µM 51% | [3]; at 100.0 µM 37% | [4]; [17] -71% | [4]; [18] 14% | [4]; at 50.0 µM 61.9% | [5]; at 1.2 µM 4% | [5]; at 3.7 µM 21% | [5]; at 11.0 µM 45% | [5]; at 33.0 µM 52% | [5]; at 100.0 µM 47%
active: [6]; at 3.7 µM 74% | [6]; at 11.0 µM 95% | [6]; at 33.0 µM 94% | [6]; at 100.0 µM 86% | [8]; at 3.7 µM 92% | [8]; at 11.0 µM 95% | [8]; at 33.0 µM 94% | [8]; at 100.0 µM 84% | [10]; at 3.7 µM 75% | [10]; at 11.0 µM 92% | [10]; at 33.0 µM 91% | [10]; [18] 78% | [10]; at 50.0 µM 92.8% | [10]; at 100.0 µM 82%

CC(C)OC(=O)NNc1cc(Cl)ccc1Cl
active: [8]; at 33.0 µM 72% | [8]; at 100.0 µM 88% | [9]; at 100.0 µM 88% | [10]; at 100.0 µM 87% | [11]; at 100.0 µM 77% | [12]; at 100.0 µM 99% | [16]; at 50.0 µM 99% | [4]; [18] 89% | [4]; at 50.0 µM 75.2% | [5]; at 100.0 µM 86%
inactive: [6]; at 1.2 µM 0% | [6]; at 3.7 µM 18% | [6]; at 11.0 µM 41% | [6]; at 33.0 µM 38% | [6]; at 100.0 µM 66% | [7]; at 1.2 µM -2% | [7]; at 3.7 µM 5% | [7]; at 11.0 µM 29% | [7]; at 33.0 µM 34% | [7]; at 100.0 µM 31% | [8]; at 1.2 µM 20% | [8]; at 3.7 µM 27% | [8]; at 11.0 µM 60% | [9]; at 1.2 µM -4% | [9]; at 3.7 µM 2% | [9]; at 11.0 µM 19% | [9]; at 33.0 µM 21% | [10]; at 1.2 µM -3% | [10]; at 3.7 µM 22% | [10]; [17] 19% | [10]; at 11.0 µM 41% | [10]; at 33.0 µM 36% | [10]; [18] 44% | [10]; at 50.0 µM 38% | [11]; at 1.2 µM -4% | [11]; at 3.7 µM 8% | [11]; [17] 9% | [11]; at 11.0 µM 34% | [11]; at 33.0 µM 33% | [11]; [18] 20% | [11]; at 50.0 µM 36.4% | [12]; at 1.2 µM -4% | [12]; at 3.7 µM 3% | [12]; at 11.0 µM 20% | [12]; at 33.0 µM 48% | [13]; [17] 17% | [13]; [18] 48% | [13]; at 50.0 µM 44.2% | [14]; at 1.2 µM -1% | [14]; at 3.7 µM 4% | [14]; at 11.0 µM 29% | [14]; at 33.0 µM 50% | [14]; at 100.0 µM 59% | [15]; [17] 4% | [15]; [18] 21% | [15]; at 50.0 µM 26% | [16]; at 1.2 µM 4% | [16]; at 3.7 µM -1% | [16]; [17] 32% | [16]; at 11.0 µM 19% | [16]; at 33.0 µM 39% | [16]; [18] 60% | [16]; at 100.0 µM 47% | [1]; at 1.2 µM 3% | [1]; at 3.7 µM 4% | [1]; at 11.0 µM 23% | [1]; at 33.0 µM 29% | [1]; at 100.0 µM 35% | [2]; at 1.2 µM -1% | [2]; at 3.7 µM 8% | [2]; at 11.0 µM 41% | [2]; at 33.0 µM 50% | [2]; at 100.0 µM 58% | [3]; at 1.2 µM 0% | [3]; at 3.7 µM 10% | [3]; at 11.0 µM 44% | [3]; at 33.0 µM 44% | [3]; at 100.0 µM 54% | [4]; [17] 57% | [5]; at 1.2 µM 2% | [5]; at 3.7 µM 69% | [5]; at 11.0 µM 69% | [5]; at 33.0 µM 62%
